The supplement of paper PMC13392028

Test system: PvIESI-1 RRM domain (Plasmodium vivax PVP01_0939900 aa 896-1203, GST fusion)
Test: RBNS R-value (6-mer enrichment in protein-bound RNA vs input library) (ratio); higher = stronger binding preference; the methods of the paper give 50 / 100 / 500 nM protein instead
Protocol: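 RNA Bind-n-Seq: recombinant GST-tagged IESI-1 RRM domain was incubated at room temperature with a random 40-nt in vitro transcribed RNA library at 250, 500 or 1000 nM protein. Bound RNA was pulled down on glutathione beads and sequenced. R-value is the enrichment of each 6-mer in the bound RNA relative to the input library. Each 6-mer sits inside the random 40-mer context, not as an isolated oligo. Values are replicate 1 only.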

Row | Sequence | RBNS R-value (protein concentration: 250 nM) | RBNS R-value (protein concentration: 500 nM) | RBNS R-value (protein concentration: 1000 nM)
1 | AUUGAU | 3.54 | 3.72 | 3.67
2 | UGAUUC | 3.85 | 4.13 | 3.89
3 | UAUGAU | 3.09 | 3.27 | 3.27
4 | AUGAUG | 5.14 | 5.26 | 5.02
5 | UGAUGA | 5.51 | 5.62 | 5.25
6 | UUUGAU | 3.94 | 4.25 | 3.98
7 | UGAUGG | 3.91 | 4.11 | 3.78
8 | UGAUAA | 2.82 | 3.29 | 3.43
9 | UGAUAC | 2.41 | 2.83 | 2.87
10 | UGAUUA | 3.86 | 4.25 | 4.11
11 | GAUGGG | 2.02 | 2.1 | 2.01
12 | UUGAUA | 2.87 | 3.36 | 3.32
13 | GAUUUG | 2.81 | 2.87 | 2.62
14 | UUGAUU | 4.5 | 4.73 | 4.43
